Assay results: publication PMC7862700, “An all-to-all approach to the identification of sequence-specific readers for epigenetic DNA modifications on cytosine”

How the values were obtained:
Assay in all cases: DAPPL (digital affinity profiling via proximity ligation, sequencing); 10 mM Tris-HCl pH 7.5, 50 mM NaCl, 1 mM DTT, 4% glycerol, room temperature, 30 min; GST-TFs on glutathione beads, 16-mer random dsDNA library, 0.1% formaldehyde crosslink after washing; high values mean tight binding
Settings in all cases: protein: recombinant; tags: N-terminal GST; dsDNA, one strand shown
FLI1 = molecular target: T1, FLI1 (Homo sapiens, UniProt Q01543 1-452)
T1 sequence: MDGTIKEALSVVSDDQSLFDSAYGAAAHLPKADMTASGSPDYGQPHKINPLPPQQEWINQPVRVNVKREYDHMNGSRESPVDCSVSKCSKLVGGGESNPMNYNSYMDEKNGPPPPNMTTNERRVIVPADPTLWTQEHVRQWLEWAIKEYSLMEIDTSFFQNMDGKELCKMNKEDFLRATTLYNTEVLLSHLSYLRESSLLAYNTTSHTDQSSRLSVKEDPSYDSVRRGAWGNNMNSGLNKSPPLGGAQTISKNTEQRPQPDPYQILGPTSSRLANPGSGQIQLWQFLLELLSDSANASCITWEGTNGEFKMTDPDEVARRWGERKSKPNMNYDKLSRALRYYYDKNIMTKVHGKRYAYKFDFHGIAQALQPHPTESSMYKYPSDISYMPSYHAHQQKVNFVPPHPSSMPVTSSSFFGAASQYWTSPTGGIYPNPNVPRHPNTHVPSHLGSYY
How it was run: (§1)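 Binding signal is given per hexamer as its read frequency for a factor divided by its frequency in the tag-only sample. GST-fused human transcription factors were expressed in yeast, captured on glutathione beads, barcoded with DNA and pooled with that sample, then incubated with 200 nmole of a 16-mer random double-stranded DNA library in Tris/NaCl/DTT/glycerol buffer for 30 min at room temperature. The pools were then washed, crosslinked, proximity-ligated, amplified by PCR and sequenced on an Illumina NextSeq500.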

ELK1 = molecular target: T2, ELK1 (Homo sapiens, UniProt P19419 1-428)
T2 sequence: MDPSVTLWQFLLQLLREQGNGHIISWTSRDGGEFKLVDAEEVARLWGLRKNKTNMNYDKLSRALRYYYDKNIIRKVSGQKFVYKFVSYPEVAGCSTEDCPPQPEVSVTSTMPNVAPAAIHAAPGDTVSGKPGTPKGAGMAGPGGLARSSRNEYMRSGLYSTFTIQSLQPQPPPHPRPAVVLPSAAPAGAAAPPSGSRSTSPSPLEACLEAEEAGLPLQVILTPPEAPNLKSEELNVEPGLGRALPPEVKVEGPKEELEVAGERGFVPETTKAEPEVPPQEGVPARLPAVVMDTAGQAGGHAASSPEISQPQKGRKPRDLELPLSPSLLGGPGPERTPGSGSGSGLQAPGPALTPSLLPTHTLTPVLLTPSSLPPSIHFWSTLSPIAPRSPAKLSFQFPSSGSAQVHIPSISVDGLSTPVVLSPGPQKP
How it was run: as §1

GABPA = molecular target: T3, GABPA (Homo sapiens, UniProt Q06546 1-454)
T3 sequence: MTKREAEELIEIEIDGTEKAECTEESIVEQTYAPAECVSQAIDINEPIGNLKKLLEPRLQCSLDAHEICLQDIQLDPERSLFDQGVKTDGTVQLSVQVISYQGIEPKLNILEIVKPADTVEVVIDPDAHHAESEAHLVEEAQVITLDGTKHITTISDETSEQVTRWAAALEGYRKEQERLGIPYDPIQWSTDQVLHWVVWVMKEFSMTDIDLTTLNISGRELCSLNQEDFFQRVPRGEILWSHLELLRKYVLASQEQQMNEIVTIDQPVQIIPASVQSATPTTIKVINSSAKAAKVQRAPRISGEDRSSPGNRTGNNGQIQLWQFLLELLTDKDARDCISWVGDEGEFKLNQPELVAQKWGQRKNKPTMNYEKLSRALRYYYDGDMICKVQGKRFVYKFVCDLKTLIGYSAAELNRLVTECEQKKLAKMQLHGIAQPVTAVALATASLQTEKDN
How it was run: as §1

ERG = molecular target: T4, ERG (Homo sapiens, UniProt P11308 1-479)
T4 sequence: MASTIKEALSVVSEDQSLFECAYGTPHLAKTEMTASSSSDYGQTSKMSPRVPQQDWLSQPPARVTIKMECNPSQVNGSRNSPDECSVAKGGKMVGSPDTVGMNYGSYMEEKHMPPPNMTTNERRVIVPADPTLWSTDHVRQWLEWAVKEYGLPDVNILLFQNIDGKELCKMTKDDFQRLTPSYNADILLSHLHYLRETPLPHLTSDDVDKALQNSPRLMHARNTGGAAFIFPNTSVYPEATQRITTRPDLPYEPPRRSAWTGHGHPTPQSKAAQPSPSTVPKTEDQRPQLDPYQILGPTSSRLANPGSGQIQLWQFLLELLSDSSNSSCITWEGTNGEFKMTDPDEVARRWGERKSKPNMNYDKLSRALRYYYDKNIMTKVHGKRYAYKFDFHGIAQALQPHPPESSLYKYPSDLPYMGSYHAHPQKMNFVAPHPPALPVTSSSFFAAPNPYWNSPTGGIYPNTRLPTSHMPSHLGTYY
How it was run: as §1

ELF1 = ELF1 (Homo sapiens, UniProt P32519 1-619)
ELF1, sequence (P32519 whole entry): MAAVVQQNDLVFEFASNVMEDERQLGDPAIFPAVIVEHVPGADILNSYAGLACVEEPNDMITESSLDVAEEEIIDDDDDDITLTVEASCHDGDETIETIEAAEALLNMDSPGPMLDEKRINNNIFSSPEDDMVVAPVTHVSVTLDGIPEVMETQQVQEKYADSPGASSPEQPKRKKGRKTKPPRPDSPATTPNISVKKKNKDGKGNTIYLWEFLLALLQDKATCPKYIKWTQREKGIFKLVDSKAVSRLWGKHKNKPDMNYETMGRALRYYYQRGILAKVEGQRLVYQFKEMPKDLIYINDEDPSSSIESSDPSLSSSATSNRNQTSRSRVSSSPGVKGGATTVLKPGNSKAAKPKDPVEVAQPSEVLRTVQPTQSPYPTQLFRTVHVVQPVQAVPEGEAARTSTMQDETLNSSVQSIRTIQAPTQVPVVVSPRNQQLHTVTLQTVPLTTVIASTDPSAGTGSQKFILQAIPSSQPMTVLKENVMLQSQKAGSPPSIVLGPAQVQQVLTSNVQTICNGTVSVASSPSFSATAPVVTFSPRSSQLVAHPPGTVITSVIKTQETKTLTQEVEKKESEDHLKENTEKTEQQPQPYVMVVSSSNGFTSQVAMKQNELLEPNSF
How it was run: as §1

EHF = molecular target: T5, EHF (Homo sapiens, UniProt Q9NZC4 1-300)
T5 sequence: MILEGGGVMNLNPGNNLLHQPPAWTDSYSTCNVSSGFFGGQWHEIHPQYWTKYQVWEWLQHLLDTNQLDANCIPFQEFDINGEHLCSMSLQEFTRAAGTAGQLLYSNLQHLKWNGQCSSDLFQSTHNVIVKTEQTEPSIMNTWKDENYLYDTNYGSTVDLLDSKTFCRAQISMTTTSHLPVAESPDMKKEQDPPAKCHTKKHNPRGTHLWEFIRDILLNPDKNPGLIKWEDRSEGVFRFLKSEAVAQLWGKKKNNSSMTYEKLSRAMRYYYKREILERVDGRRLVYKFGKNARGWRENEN
How it was run: as §1

SPI1 = SPI1 (Homo sapiens, UniProt P17947 1-270)
How it was run: as §1

SPIB = SPIB (Homo sapiens, UniProt Q01892 1-262)
SPIB, sequence (Q01892 whole entry): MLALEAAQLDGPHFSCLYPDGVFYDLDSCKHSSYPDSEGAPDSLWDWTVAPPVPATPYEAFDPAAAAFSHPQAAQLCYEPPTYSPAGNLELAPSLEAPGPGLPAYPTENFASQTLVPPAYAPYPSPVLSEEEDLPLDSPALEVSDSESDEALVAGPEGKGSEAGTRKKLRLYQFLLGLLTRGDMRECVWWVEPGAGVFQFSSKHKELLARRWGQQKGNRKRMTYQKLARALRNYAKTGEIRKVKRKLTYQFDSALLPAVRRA
How it was run: as §1

ELK3 = molecular target: T6, ELK3 (Homo sapiens, UniProt P41970 1-407)
T6 sequence: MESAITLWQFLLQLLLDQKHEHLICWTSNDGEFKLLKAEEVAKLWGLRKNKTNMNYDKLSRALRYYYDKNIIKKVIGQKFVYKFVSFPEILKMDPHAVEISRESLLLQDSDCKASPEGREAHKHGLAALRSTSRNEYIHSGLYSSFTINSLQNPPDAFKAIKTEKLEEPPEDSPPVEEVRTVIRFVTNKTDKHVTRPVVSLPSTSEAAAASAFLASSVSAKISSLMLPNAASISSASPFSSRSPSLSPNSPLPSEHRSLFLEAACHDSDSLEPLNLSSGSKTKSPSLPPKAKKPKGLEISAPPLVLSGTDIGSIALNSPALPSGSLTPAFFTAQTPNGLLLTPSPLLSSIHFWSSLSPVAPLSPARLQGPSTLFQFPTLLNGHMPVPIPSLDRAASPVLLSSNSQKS
How it was run: as §1

FEV = molecular target: T7, FEV (Homo sapiens, UniProt Q99581 1-238)
T7 sequence: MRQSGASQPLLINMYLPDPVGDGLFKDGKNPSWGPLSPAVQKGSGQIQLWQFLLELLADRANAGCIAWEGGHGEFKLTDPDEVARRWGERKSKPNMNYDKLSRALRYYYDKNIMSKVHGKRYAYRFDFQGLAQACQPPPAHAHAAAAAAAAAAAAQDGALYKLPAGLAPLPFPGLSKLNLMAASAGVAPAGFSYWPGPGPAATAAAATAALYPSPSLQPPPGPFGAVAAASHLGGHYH
How it was run: as §1

ETV5 = ETV5 (Homo sapiens, UniProt P41161 1-510)
ETV5, sequence (P41161 whole entry): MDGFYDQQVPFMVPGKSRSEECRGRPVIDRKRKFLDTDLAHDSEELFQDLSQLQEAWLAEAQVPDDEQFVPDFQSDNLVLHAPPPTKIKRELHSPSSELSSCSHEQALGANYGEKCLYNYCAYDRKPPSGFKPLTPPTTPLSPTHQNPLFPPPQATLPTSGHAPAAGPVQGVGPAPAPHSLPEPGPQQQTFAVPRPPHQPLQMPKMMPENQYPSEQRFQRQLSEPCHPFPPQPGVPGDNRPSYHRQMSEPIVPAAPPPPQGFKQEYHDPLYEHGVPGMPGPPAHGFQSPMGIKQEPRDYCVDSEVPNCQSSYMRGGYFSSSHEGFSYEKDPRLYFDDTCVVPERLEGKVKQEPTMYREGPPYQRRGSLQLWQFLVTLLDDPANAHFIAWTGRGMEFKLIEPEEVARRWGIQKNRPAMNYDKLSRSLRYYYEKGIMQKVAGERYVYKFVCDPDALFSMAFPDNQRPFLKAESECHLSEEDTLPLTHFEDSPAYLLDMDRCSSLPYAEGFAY
How it was run: as §1

SPIC = molecular target: T8, SPIC (Homo sapiens, UniProt Q8N5J4 1-248)
T8 sequence: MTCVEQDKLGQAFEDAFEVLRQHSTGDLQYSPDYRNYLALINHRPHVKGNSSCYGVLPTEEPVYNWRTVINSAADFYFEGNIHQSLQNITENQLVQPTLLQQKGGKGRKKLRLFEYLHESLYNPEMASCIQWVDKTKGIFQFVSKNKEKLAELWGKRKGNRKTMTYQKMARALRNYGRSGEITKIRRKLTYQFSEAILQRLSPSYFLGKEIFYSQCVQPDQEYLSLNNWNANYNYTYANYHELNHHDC
How it was run: as §1

ELF4 = ELF4 (Homo sapiens, UniProt Q99607 1-663)
ELF4, sequence (Q99607 whole entry): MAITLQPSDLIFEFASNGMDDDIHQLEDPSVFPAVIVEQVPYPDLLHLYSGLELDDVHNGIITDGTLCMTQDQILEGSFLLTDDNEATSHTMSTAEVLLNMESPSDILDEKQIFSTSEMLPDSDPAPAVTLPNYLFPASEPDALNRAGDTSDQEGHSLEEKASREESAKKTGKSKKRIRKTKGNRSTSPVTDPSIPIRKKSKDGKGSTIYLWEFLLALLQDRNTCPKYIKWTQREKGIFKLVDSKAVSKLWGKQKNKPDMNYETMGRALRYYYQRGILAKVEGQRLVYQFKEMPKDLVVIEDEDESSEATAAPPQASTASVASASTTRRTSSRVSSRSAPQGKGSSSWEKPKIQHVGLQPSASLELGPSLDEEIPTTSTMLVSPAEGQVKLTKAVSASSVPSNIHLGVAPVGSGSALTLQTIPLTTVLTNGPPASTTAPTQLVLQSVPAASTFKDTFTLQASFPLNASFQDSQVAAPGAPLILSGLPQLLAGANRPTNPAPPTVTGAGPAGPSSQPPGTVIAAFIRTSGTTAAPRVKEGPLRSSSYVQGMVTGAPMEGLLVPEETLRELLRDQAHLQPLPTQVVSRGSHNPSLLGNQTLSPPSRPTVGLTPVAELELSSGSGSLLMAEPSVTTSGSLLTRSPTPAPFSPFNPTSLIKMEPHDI
How it was run: as §1

ETV1 = ETV1 (Homo sapiens, UniProt P50549 1-477)
ETV1, sequence (P50549 whole entry): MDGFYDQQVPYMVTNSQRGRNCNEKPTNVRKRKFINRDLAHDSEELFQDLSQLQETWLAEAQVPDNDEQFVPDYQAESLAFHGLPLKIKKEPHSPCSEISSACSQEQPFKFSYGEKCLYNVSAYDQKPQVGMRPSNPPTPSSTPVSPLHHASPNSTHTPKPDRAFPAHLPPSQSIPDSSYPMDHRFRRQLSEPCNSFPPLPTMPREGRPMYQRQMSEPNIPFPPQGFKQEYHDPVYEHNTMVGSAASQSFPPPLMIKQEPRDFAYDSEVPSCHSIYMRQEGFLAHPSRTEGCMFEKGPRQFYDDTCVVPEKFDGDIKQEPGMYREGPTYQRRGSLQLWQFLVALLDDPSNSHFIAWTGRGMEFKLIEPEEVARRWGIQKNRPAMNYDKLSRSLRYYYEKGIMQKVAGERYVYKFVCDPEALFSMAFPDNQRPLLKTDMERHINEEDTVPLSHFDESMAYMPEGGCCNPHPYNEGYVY
How it was run: as §1

ERF = molecular target: T9, ERF (Homo sapiens, UniProt P50548 1-548)
T9 sequence: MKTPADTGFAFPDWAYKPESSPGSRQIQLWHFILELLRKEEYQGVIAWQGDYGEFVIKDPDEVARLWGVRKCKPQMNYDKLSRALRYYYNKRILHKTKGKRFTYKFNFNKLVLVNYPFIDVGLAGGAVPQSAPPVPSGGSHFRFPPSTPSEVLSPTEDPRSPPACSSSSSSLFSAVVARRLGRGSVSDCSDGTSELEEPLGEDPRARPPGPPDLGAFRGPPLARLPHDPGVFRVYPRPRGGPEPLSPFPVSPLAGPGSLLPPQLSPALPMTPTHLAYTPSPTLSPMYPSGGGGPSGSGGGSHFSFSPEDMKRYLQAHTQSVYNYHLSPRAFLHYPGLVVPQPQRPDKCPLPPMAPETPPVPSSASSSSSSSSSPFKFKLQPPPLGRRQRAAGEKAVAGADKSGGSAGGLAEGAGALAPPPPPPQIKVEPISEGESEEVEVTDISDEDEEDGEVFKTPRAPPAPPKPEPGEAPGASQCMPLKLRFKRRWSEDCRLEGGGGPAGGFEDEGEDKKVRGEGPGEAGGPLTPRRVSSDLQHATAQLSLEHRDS
How it was run: as §1

ETV3L = molecular target: T10, ETV3L (Homo sapiens, UniProt Q6ZN32 1-361)
T10 sequence: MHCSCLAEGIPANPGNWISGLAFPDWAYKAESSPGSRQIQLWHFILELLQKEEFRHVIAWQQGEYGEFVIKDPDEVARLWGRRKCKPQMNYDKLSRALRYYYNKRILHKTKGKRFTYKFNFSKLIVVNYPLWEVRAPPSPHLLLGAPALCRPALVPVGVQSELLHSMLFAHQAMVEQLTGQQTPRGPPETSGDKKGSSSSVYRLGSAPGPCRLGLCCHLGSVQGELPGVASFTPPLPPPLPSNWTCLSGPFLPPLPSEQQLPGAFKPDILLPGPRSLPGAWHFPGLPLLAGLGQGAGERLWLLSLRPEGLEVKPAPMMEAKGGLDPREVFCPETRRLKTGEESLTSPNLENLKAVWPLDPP
How it was run: as §1

ETS2 = molecular target: T11, ETS2 (Homo sapiens, UniProt P15036 1-469)
T11 sequence: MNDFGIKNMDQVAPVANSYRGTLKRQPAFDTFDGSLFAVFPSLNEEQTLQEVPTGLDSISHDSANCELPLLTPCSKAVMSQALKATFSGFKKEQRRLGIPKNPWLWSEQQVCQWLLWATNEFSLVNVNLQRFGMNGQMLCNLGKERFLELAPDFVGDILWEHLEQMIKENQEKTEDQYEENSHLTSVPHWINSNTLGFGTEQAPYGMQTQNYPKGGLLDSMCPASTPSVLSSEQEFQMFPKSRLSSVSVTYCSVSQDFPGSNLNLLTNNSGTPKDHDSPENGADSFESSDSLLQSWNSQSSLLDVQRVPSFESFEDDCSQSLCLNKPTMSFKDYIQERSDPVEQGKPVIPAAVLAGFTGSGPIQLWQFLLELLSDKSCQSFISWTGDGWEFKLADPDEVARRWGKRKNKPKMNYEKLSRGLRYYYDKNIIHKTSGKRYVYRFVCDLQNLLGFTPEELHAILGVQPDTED
How it was run: as §1

ELF5 = molecular target: T12, ELF5 (Homo sapiens, UniProt Q9UKW6-2 1-255)
T12 sequence: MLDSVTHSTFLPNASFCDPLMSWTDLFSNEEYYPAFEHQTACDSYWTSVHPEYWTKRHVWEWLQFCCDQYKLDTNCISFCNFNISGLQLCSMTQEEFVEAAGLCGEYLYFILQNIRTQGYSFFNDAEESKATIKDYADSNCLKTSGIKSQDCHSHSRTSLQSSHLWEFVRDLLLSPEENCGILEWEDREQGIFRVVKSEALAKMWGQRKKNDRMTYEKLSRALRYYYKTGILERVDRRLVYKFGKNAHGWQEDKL
How it was run: as §1

ETV3 = molecular target: T13, ETV3 (Homo sapiens, UniProt P41162-2 1-143)
T13 sequence: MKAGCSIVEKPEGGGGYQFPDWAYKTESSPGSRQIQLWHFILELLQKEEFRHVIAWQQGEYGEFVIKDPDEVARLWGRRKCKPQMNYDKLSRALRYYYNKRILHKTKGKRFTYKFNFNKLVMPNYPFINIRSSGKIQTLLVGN
How it was run: as §1

ETV6 = ETV6 (Homo sapiens, UniProt P41212 1-452)
ETV6, sequence (P41212 whole entry): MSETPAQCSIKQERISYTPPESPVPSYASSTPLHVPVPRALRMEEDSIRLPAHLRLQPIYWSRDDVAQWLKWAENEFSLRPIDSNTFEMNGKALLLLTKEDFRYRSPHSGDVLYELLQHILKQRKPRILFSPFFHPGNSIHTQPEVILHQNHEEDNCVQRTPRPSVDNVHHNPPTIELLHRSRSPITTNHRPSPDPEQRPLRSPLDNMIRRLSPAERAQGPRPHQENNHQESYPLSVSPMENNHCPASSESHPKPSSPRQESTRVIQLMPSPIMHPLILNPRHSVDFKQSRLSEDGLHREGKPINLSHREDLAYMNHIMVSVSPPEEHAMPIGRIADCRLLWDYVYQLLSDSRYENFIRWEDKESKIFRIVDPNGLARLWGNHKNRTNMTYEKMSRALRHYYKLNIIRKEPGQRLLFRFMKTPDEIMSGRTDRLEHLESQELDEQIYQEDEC
How it was run: as §1

CGTCGC
binding signal (FLI1): 1.31 fold enrichment (6-mer frequency, TF over GST control)
binding signal (ELK1): 1.2 fold enrichment (6-mer frequency, TF over GST control)
binding signal (GABPA): 1.24 fold enrichment (6-mer frequency, TF over GST control)
binding signal (ERG): 1.19 fold enrichment (6-mer frequency, TF over GST control)
binding signal (ELF1): 1.21 fold enrichment (6-mer frequency, TF over GST control)
binding signal (EHF): 1.14 fold enrichment (6-mer frequency, TF over GST control)
binding signal (SPI1): 1.21 fold enrichment (6-mer frequency, TF over GST control)
binding signal (SPIB): 1.25 fold enrichment (6-mer frequency, TF over GST control)
binding signal (ELK3): 1.09 fold enrichment (6-mer frequency, TF over GST control)
binding signal (FEV): 1.14 fold enrichment (6-mer frequency, TF over GST control)
binding signal (ETV5): 1.12 fold enrichment (6-mer frequency, TF over GST control)
binding signal (SPIC): 1.07 fold enrichment (6-mer frequency, TF over GST control)
binding signal (ELF4): 1.06 fold enrichment (6-mer frequency, TF over GST control)
binding signal (ETV1): 1.3 fold enrichment (6-mer frequency, TF over GST control)
binding signal (ERF): 1.3 fold enrichment (6-mer frequency, TF over GST control)
binding signal (ETV3L): 1.13 fold enrichment (6-mer frequency, TF over GST control)
binding signal (ETS2): 1.14 fold enrichment (6-mer frequency, TF over GST control)
binding signal (ELF5): 1.19 fold enrichment (6-mer frequency, TF over GST control)
binding signal (ETV3): 1.2 fold enrichment (6-mer frequency, TF over GST control)
binding signal (ETV6): 1.2 fold enrichment (6-mer frequency, TF over GST control)
